FLuc inh: blocks Photinus pyralis firefly luciferase activity; purified firefly luciferase, luminescence, 8 min; Potency, µM (doses to about 57.1 µM), without a hit: at the highest dose activity change, negative = inhibition, most hits filed as inhibitors; 72,000 compounds, 2.2% hits; AID 411; note: nearly all actives have a fitted effect of over 40% in size
Target sequence (P08659 whole entry, looked up): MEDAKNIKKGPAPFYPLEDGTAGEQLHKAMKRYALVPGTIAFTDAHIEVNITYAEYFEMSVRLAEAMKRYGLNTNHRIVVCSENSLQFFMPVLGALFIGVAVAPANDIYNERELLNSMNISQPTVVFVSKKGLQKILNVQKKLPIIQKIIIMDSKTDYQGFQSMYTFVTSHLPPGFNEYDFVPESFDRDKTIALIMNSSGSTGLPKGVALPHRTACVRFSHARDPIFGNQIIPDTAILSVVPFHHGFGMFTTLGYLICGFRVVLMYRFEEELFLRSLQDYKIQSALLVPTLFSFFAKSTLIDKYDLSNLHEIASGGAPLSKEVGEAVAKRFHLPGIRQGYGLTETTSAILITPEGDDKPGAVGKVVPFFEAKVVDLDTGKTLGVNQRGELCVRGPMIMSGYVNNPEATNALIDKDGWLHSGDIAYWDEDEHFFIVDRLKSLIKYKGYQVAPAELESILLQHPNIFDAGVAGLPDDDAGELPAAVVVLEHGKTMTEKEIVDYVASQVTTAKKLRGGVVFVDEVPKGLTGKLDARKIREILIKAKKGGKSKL
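qHTS concentration-response profiling: light output of P. pyralis luciferase with luciferin and 10 uM ATP, imidazole buffer pH 7.2. Read by luminescence after 8-min room-temperature incubation.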
p53ts 32C tox: kills p53ts cells at the permissive temperature | H1299-p53A138V at 32C, ATP luminescence viability, 24 h | Potency, µM (highest dose often 46.1 µM), for the others: at the highest dose activity change, negative = cytotoxicity, hits mostly cytotoxic | 130,000 compounds, 0.93% hits | AID 924;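 note: 0% = DMSO and -100% = full killing by reference compound; nearly all actives have a fitted effect of over 55% in size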
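Cells: H1299 p53ts (A138V), 600/well, pre-incubated 16–30 h at 37C. Cpd up to 46 uM, 24 h, 32C. Readout: ATPlite luminescence, 20 min RT. Normalization: DMSO vs tamoxifen 100 uM. AC50 by Hill equation.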
p53ts 39C kill: cytotoxicity in p53ts cells at nonpermissive temperature; H1299-p53A138V viability at 39C, ATP luminescence, 24 h; Potency, µM (top dose mostly 46.1 µM), inactives show top-dose activity change, negative = cell killing, hits mostly cytotoxic; 130,000 compounds, 1.5% hits; note: nearly all actives have a fitted effect of over 55% in size
* = called active by the depositor; ? = inconclusive; / = no result given; [ ] = remark or other dose. Sampled rows, rich in hits. Any-hit rate of the full collection: about 2.5%. Calls come from the whole dose curve; as a rule, active = well fitted curve in the direction sought with a large enough effect; inconclusive = small, poorly fitted or top-dose-only effect, or another doubt; inactive = no such curve, though single readings can be large; an effect the other way counts as inactive or inconclusive. Unless noted, % is set by controls: 0 for no effect and ±100 for the full control effect; potency is the fitted concentration of half-maximal effect.

SMILES	FLuc inh	p53ts 32C tox	p53ts 39C kill
CO[C@@H]1COC(=O)C/C=C\[C@@H](C)COC(=O)[C@H](Cc2ccccc2)NC(=O)C/C=C\[C@H]1C	1%[11.4 µM]	9%[9.22 µM]	8%[9.22 µM]
CCCCCCC#CC1C=CC(Oc2ccc(C=O)cc2)C(CO)O1 (stereo not drawn)	/	3%[9.22 µM]	4%[9.22 µM]
O=C1[C@H]2[C@H]3[C@H](O)[C@H](O)C/C(=N/OC[C@@H](O)COCc4ccco4)[C@@H]3CC[C@@H]2C(=O)N1C1CCCCC1	2%[11.4 µM]	1%[9.22 µM]	2%[9.22 µM]
COc1cc(C(=O)Nc2cc3c(cc2C)n(C)c(=O)c(=O)n3C)cc(OC)c1OC	/	1%	25%
CC1CCN(C(=O)c2ccc(NC(=O)c3nsc4ccccc34)cc2)CC1	/	-23%	?
COc1ccccc1CN1CC2(CCN(C(=O)c3cccc(F)c3)CC2)C1	-1%[11.4 µM]	-1%	6%
COc1cc(NC(=O)c2csc3c2CCCC3)ncn1	13µM*	?	?
CS(=O)(=O)c1ncc(Cl)c(C(=O)N2CCN(c3cccc(Cl)c3)CC2)n1	/	13µM*	2.5µM*
COCCCNC(=O)c1ccc(Cn2c(SCc3ccc(F)cc3)nc3cccnc32)cc1	/	11µM*	/
CN(C)CC[C@@H](C(=O)C(C)(C)C)c1ccccn1	2%[11.4 µM]	-1%[9.22 µM]	0%[9.22 µM]
Nc1nc(Cl)nc2c1ncn2[C@@H]1O[C@@H](COP(=O)(O)OP(=O)(O)OP(=O)(O)O)[C@@H](O)[C@H]1O	1%	?	?
C=CCC1(O)C=CCC2C3C4C(OC(C)(C)C)C2C1C34 (stereo not drawn)	/	-1%[9.22 µM]	5%[9.22 µM]
Cc1cc(C)cc(NC(=O)C2CCCN2S(=O)(=O)c2cccc3nsnc23)c1 (stereo not drawn)	/	-5%	-10%
Clc1ccc(-n2ncc3c(NC4CCCC4)ncnc32)cc1	/	13µM*	16µM*
Cc1ccc(NC(=O)Nc2cccc(C)n2)cc1	/	13µM*	16µM*
N#Cc1ccccc1NC(=O)c1ccc2c(Cl)c3c(nc2c1)CCCC3	/	-6%	16%
Nn1c(Nc2ccccc2)nc2sc3c(c2c1=O)CCC3	20µM*	-22%	-20%
CN(CCc1ccccn1)c1ccc2c(c1)C(=O)c1ccccc1-2	-24%[11.4 µM]	2%[9.22 µM]	-6%[9.22 µM]
COCCNC(=O)c1csc2c1CCCC2	-1%	3%	-2%
O=C1c2ccccc2S(=O)(=O)N1CC1CC(c2ccccc2)=NO1 (stereo not drawn)	?	-22%	-8%
O=C(c1cc2ccc3cccnc3c2[nH]1)N1CCN(c2cccc(Cl)c2)CC1	/	6%	45%
O=C(O)c1cc(/C=N\O)ccc1OCc1ccccc1	-1%	-1%	9%
C/C(=N/O)c1ccc2cc(Br)c3ccccc3c2c1	1%[11.4 µM]	0%[9.22 µM]	-5%[9.22 µM]
CCc1ccc2c(c1)c(=O)c(S(=O)(=O)c1ccccc1)cn2CC(=O)Nc1ccc(OC)cc1	/	11%	15%
Nc1ncnc2c1nc(-c1ccccc1)n2[C@H]1O[C@@H](CO)[C@@H](O)[C@H]1O	1%[11.4 µM]	-3%[9.22 µM]	-2%[9.22 µM]
SMILES	FLuc inh	p53ts 32C tox	p53ts 39C kill
Cc1c(C(=O)Nc2ccc(-c3nnc4n3CCCCC4)cc2)oc2c1ccc1ccccc12	/	1µM*	-25%
Cc1ccc(C(CC(=O)c2ccco2)SCCO)cc1 (stereo not drawn)	25µM*	-9%	-9%
CN(C(=O)Nc1cn(C)c(=O)c2ccccc12)c1ccccc1	/	-4%	/
Cc1cccc(NC(=O)CSc2nc3ccc(NC(=O)COc4ccccc4F)cc3s2)c1	/	?	10µM*
CCc1nnc(SCC(=O)N(CC)c2ccccc2)c2cc3oc(C)cc3n12	/	7%	-15%
O=S(=O)(c1cccs1)N1CCN(Cc2nc3ccccc3s2)CC1	-9%	9%	-2%
Cc1ccc(-n2ncc3c(NCCO)ncnc32)cc1Cl	/	-15%	16µM*
NCCCCNS(=O)(=O)c1cccc2c(Cl)cccc12	-4%	13%	16µM*
COC(=O)c1ccc(NC(=O)CC2C(=O)N(c3ccccc3)C(=O)N2Cc2ccc(F)cc2)cc1 (stereo not drawn)	/	4%	-8%
COc1cccc(Nc2ncc3nc(C)c(=O)n(C4CC4)c3n2)c1	-3%[11.4 µM]	9%	8%

High-throughput results (PubChem)
